Screens (PubChem)
A selection: hits, their analogues and other compounds. The true share with any hit is near 10%.
LMNA splice mod: modulators of lamin A splicing; HeLa LMNA splicing GFP/RFP minigene ratio, 48 h; Potency, µM (series often up to 46.1 µM), inactives show top-dose ratio change, negative = inhibition, hits mostly inhibitors; actives 0.01% (n = 200,000); AID 1487; active = well fitted inhibition curve with a large enough effect in the signal ratio, with a control signal flat, not every such curve was filed as active; inconclusive = small, poorly fitted or top-dose-only effect, or effect the other way, or a change in a side signal; the % refers to the signal ratio; note: potency is the fitted concentration of half-maximal effect
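S3 HeLa stable clones carrying a lamin A-EGFP splicing minigene plus DsRed2 were seeded at 600 cells/well in Opti-MEM with 2% FBS, pin-dosed and incubated 48 h at 37°C. Acumen cytometry (488 nm) gave the GFP/RFP total-intensity ratio.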
KinaseGlo FLuc: Kinase-Glo luciferase inhibition (counter-screen); Q27757; Kinase-Glo luciferase, ATP luminescence, 8 min; Potency, µM (titrated, usually from 38.3 µM), inactives show at the highest dose activity change, negative = inhibition, most hits filed as inhibitors; actives 0.28% (n = 200,000); AID 1379; active = well fitted inhibition curve with a large enough effect; inconclusive = small, poorly fitted or top-dose-only effect; note: potency is the fitted concentration of half-maximal effect; nearly all actives have a fitted effect of over 60% in size
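Luminescence was the read-out, taken after 8-minute incubation at ambient temperature. Luciferase turned over luciferin with 10 uM ATP in imidazole pH 7.2 buffer containing KCl, MgCl2, Tween 20 and BSA.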
IMPase cell inh: membrane-permeable compound that blocks inositol monophosphatase | P97697 | CHO-M1 cells, IP1 accumulation, HTRF TR-FRET ratio | inhibition (IP1 accumulation), % at 46.1 µM | 120,000 tested, under 10 active; active = well fitted curve in the direction sought with a large enough effect in the signal ratio, not every such curve was filed as active; inconclusive = small, poorly fitted or top-dose-only effect, or a change in a side signal; inactive = no such curve, though single readings can be large or run the other way; the % refers to the signal ratio;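 note: cells stimulated with carbachol in lithium chloride buffer; plate controls were DMSO basal wells for no effect and reference inhibitor wells for full effect; higher means more IMPase inhibition seen as more IP1 and lower FRET ratio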
Target sequence (P97697 whole entry, looked up): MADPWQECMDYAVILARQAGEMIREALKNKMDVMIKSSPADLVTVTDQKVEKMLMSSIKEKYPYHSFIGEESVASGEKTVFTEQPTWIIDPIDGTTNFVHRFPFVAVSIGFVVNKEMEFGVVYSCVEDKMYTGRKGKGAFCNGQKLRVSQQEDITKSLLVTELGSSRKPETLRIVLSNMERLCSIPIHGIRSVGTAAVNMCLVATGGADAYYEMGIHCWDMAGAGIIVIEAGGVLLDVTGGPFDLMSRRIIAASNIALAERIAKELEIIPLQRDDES
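The IP-One HTRF competitive assay in carbachol-stimulated CHO-M1 cells quantifies cellular IP1. Compounds spanned up to 46 uM final, and activity is expressed as AC50 from concentration-response fits of the ratio and donor data.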
ALDH1A1 inh: blocks purified human ALDH1A1 activity | P00352 | Potency, µM (titrated, usually from 75.3 µM), without a hit: top-dose activity, negative = inhibition, usual class: inhibitors | actives 7.3% (n = 220,000) | Purified ALDH1A1, NADH fluorescence, propionaldehyde substrate;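 note: potency is the fitted concentration of half-maximal effect; plate controls were no enzyme wells and a reference inhibitor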
PNC assembly inh: inhibitors of perinucleolar compartment assembly; PC3M PTB-GFP, PNC prevalence imaging, 16 h; active compounds read low; activity change (PNC), negative = inhibition, % at 10 µM; actives 3.1% (n = 140,000); AID 2417;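 active = readout at or below -70, meaning at least 70% loss of cells showing the perinucleolar compartment, a nuclear body marking cancer cells; inconclusive = readout between -30 and a set limit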;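 note: plate controls were DMSO wells for no effect and camptothecin positive control wells for full effect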
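PC3M cells stably expressing PTB-GFP, 750–1000 cells/well, treated 16 h at 37 °C with compound (23 nl of library stock), in duplicate. After paraformaldehyde fixation and Hoechst stain, imaged at 20x; PNC prevalence scored by image analysis.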
HPGD inh: blocks human HPGD enzyme activity; P15428; purified HPGD, NADH fluorescence kinetic, PGE2 substrate; Potency, µM, without a hit: top-dose activity change, negative = inhibition, most hits filed as inhibitors; actives 4.3% (n = 150,000); AID 894; note: potency is the fitted concentration of half-maximal effect
Target sequence (P15428 whole entry, looked up): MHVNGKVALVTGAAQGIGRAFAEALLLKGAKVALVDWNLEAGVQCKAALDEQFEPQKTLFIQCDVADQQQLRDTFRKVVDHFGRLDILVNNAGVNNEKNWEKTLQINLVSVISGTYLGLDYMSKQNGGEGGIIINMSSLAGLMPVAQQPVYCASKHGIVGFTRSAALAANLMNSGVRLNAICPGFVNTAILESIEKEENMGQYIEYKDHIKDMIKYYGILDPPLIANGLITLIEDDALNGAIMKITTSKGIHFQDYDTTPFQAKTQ
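20 nM HPGD preincubated 15 min at room temperature with compound in 50 mM Tris-HCl pH 8, 0.01% Tween 20. Started with 1 mM NAD+ and 30 uM prostaglandin E2; NADH fluorescence (360/450 nm) read 5 times over 30-s intervals, last minus first.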
* = called active by the depositor; ? = inconclusive; / = no result given; [ ] = remark or other dose. Unless noted, calls come from the whole dose curve; as a rule, active = well fitted inhibition curve with a large enough effect (not every such curve was filed as active); inconclusive = small, poorly fitted or top-dose-only effect, or another doubt; inactive = no such curve, though single readings can be large or run the other way. Unless noted, % is set by controls: 0 for no effect and ±100 for the full control effect.

SMILES	LMNA splice mod	KinaseGlo FLuc	IMPase cell inh	ALDH1A1 inh	PNC assembly inh	HPGD inh
O=C1C=CC(=O)N1CCCCCCN1C(=O)C=CC1=O	?	1.5%	8.1	0.224µM*	?	2.24µM*
COCCCn1c(SCC(=O)Nc2ccc(F)cc2)nc2c(sc3ccccc32)c1=O	13.3%[46 µM]	/	/	/	/	/
CC1(C)CC(=O)C2=C(C1)OC(N)=C(C#N)C21C(=O)N(Cc2ccccc2Cl)c2ccccc21 (centres undefined)	9.6%	-2.2%	-7.9	2.82µM*	-16.7	-2.0%
CCc1ccc(NS(=O)(=O)c2ccc(Cl)cc2OC)cc1	/	-4.0%	/	0.5%	/	-9.8%
CN(CCO)c1cc(Sc2nc3ccccc3s2)c2nonc2c1[N+](=O)[O-]	?	-0.7%	6.8	25.1µM*	45.7	?
O=C(O)CNC(=S)N(Cc1ccccc1)Cc1cccnc1	5.0%[46 µM]	2.6%	/	-5.8%	/	/
COc1ccc(S(=O)(=O)N2CCN(Cc3nc4ccc(C)cc4o3)CC2)cc1	-10.6%[46 µM]	/	/	/	/	/
S=c1[nH]nc(-c2ccc(Br)o2)n1Cc1ccccc1	?	0.2%	-12.2	1.41µM*	-11.4	28.2µM*
O=C(CSc1nnc(-c2ccco2)o1)NC1CCCCC1	1.8%	1.3%	3.2	12.3%	-24.9	-20.9%
O=C(CNC(=S)N(Cc1ccccc1)Cc1cccnc1)NCc1ccccc1	/	12.9%	/	17.8µM*	/	/
COc1ccc(-c2nnc3n(CCc4ccccc4)c(=O)c4ccccc4n23)cc1OC	-16.8%	/	1.2	1.78µM*	15.0	/
Cc1ccc(S(=O)(=O)N2CCCC2C(=O)O)cc1 (centres undefined)	3.0%	-4.5%	-1.6	3.2%	10.0	-11.3%
CCc1ccc(NC(=S)NCc2ccccc2)cc1	/	-1.3%	/	-5.6%	/	/
CCc1ccccc1NC(=O)C(=O)NCCCN1CCOCC1	/	/	1.2	/	/	/
c1ccc2c(c1)nc(NC1CCCCC1)c1nncn12	-1.6%	2.5%	-1.0	10µM*	24.5	-19.1%
S=c1[nH]nc(CCc2ccccc2)n1-c1ccc(Cl)cc1	9.4%[46 µM]	-0.7%	/	?	/	/
Cc1ccc(/C=C/C(=O)N2CCc3ccccc32)o1	9.2%	-17.9%	/	?	18.8	?
COc1ccc(-n2c(=S)[nH]c3cc(C(=O)NC4CCCCC4)ccc3c2=O)c(OC)c1	/	-2.3%	/	0.1µM*	/	/
Cc1ccc(C(=O)O)cc1NC(=O)CCc1ccccc1	-6.3%[46 µM]	4.1%	/	8.5%	/	/
COc1cc([C@@H]2c3cc4c(cc3[C@@H](OC3OC5COC(C)OC5C(O)C3O)[C@H]3COC(=O)[C@H]23)OCO4)cc(OC)c1O (some centres undefined)	/	/	/	-1.4%	/	/
CCN1C(=O)C(C(=O)c2ccccc2)SC1=S (centres undefined)	-18.6%[46 µM]	1.9%	/	7.51µM*	/	/
Cc1ccc(Cl)cc1NC(=O)c1cc2c(=O)n3cccc(C)c3nc2n1C	8.5%[46 µM]	/	/	/	/	/
Cn1c(/N=C/c2ccc3c(c2)OCO3)nc2ccccc21	1.3%	11.2µM*	?	?	21.7	-16.7%
COCCN1CN(S(=O)(=O)c2ccccc2)c2nc3ccccc3nc21	7.7%	-1.6%	-1.4	14.2%	-116.6*	?
COc1ccccc1CNC(=O)c1ccc(N2CCCC2)c(NC(=O)NCc2ccccc2)c1	-4.8%[46 µM]	/	/	/	/	/
SMILES	LMNA splice mod	KinaseGlo FLuc	IMPase cell inh	ALDH1A1 inh	PNC assembly inh	HPGD inh
COc1cccc(CNC(=O)C(=O)NCC(c2cccs2)S(=O)(=O)c2cccs2)c1 (centres undefined)	18.9%[46 µM]	/	/	/	/	/
CCNC(=S)NNC(=O)c1ccncc1	/	-0.5%	/	-0.7%	/	/
O=C(O)c1cccnc1	?	-3.9%	0.2[20.6 µM]	5.2%	-9.9	-4.2%
CCOc1ccccc1CN1CCc2nc(N3CCN(c4ccccc4F)CC3)ncc2C1	2.1%[46 µM]	/	/	/	/	/
COc1ccc(NC(=O)Cc2cccs2)c(OC)c1	13.1%	0.1%	2.0	5.8%	?	-22.7%
CCOc1ccccc1Nc1cc(C)nc2nc(C)nn12	-1.3%	1.8%	-7.6	-5.6%	10.8	1.58µM*
CC1(C)CC(=O)C2=C(C1)OC(N)=C(C#N)C2C1CC=CCC1 (centres undefined)	-9.5%	-0.3%	2.4	7.94µM*	316.7	-24.9%
Cc1ccc(-c2nnc(-c3ccccc3)o2)cc1	-6.2%	-25.9%	?	-5.8%	?	?
COc1ccc(COC(=O)c2ccc(N3CCCC3=O)cc2)cc1F	?	-2.4%	-5.0	-7.5%	-22.5	14.1µM*
COc1cc(/C=N/OCC(=O)NC23CC4CC(CC(C4)C2)C3)ccc1OCc1ccccc1	?	/	0.9	22.4µM*	-24.2	/
CC(/C=N/n1c(-c2ccc(Cl)cc2)n[nH]c1=S)=C\c1ccco1	?	/	4.9	28.2µM*	?	/
CC(/C=N/n1cnnc1)=C\c1ccco1	-8.0%	-0.9%	-5.1	?	-100.0*	-13.5%
CCOc1ccc(CNS(=O)(=O)c2c(C(=O)N3CCC(C)CC3)c(C)n(C)c2C)cc1OC	7.7%[46 µM]	/	/	/	/	/
Cc1ccc(/C=c2\sc3n(c2=O)CN(c2cccc(Br)c2)CN=3)o1	0.4%	-3.5%	3.2	20µM*	-18.0	-11.9%
CCCCNC(=O)CSc1nc(CCC)nc2ccccc12	/	1.2%	/	-2.2%	/	/
CCc1ccc(NC2CC(=O)N(c3ccc(OC)cc3OC)C2=O)cc1 (centres undefined)	-8.1%	-0.2%	-9.9	-16.0%	?	-10.1%
C#CCCCO/N=C1/[C@H]2O[C@@H]2[C@@H](O)[C@H]2[C@H]1CCn1c(=O)n([C@@H](CC)c3ccccc3)c(=O)n12	/	/	/	-8.5%[13.5 µM]	/	/
CC(=O)c1cc2c(cc1O)OC(C)(C)C=C2	/	-5.3%	/	?	/	25.1µM*
COc1ccc(C(C)=O)c(Oc2nc(CN3CCOCC3)nc3scc(-c4cccs4)c23)c1	?	0.1%	11.5	-11.6%	31.1	-13.6%
O=c1c(CN2CCN(Cc3ccccc3)CC2)coc2ccc(Cl)cc12	6.2%	0.5%	12.1	8.91µM*	-3.3	-8.4%
O=C1C2ON(c3ccccc3)C(c3cccnc3)C2C(=O)N1Cc1ccccc1 (centres undefined)	-0.2%	1.3%	2.0	35.5µM*	?	-11.9%
COCCCNC(=O)NC(CCC(C)C)c1c(-n2cccc2)sc2c1CCN(C)C2 (centres undefined)	-0.1%[46 µM]	/	/	/	/	/
CC(=O)Nc1cccc(NS(=O)(=O)Cc2ccc(Cl)cc2)c1	8.0%	-1.7%	-2.3	28.2µM*	43.2	-12.5%
Cc1cc2cc(CNC(=O)c3ccc(S(=O)(=O)N4CCOCC4)cc3)ccc2n1C	-6.6%	0.3%	0.3	25.1µM*	21.5	-12.8%
